This passage reports growth results from PubChem BioAssay (NCI).

Test systems include T-47D breast; BT-549 breast; MDA-MB-435 melanoma; SW-620 colon; MCF7 breast; HCT-116 colon; HCC-2998 colon; KM12 colon.
Experiment in all cases: NCI-60 one-dose screen, 48 h (100 = growth as untreated, 0 = no growth, -100 = all killed)
Holding throughout (conditions): 10 µM

Compounds without any hit were thinned out: in the full panel of roughly 83,000, 20% have a hit.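 Each cell line was grown in a 96-well plate and treated with one concentration of compound for 48 hours. Values below 10 were considered active.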 Unmarked numbers belong to inactive results. The source made the active and inactive calls.

As for `CN(C)c1ccc2c(c1)OC(N)=C(C#N)C2c1ccc2c(c1)CCO2` (stereo not drawn), the growth in the assay on T-47D breast was 66.8%; in the assay with BT-549 breast, 16.7%; with MDA-MB-435 melanoma, 0.989% (active); in the assay with SW-620 colon, 31.9%; with MCF7 breast, 16.9%; in the assay with HCT-116 colon it was 5.3% (active). In addition, the growth in the assay with HCC-2998 colon is 36.8%; with KM12 colon it was 24.2%.
Turning to `O=C(Nc1ccc(CN2CCOCC2)cc1)c1ccc(-c2cc(Cl)ccc2Cl)o1`, the growth in the assay on T-47D breast was 34.7%; in the assay with BT-549 breast it was 102%; with MDA-MB-435 melanoma, -10.5% (active); in the assay with SW-620 colon, -2.26% (active); in the assay with MCF7 breast, -34.1% (active); in the assay on HCT-116 colon it was 22.3%. Besides, the growth in the assay on HCC-2998 colon was -83.5% (active); with KM12 colon, 8.82% (active).
As to `CC1(C)CCc2cc(-c3ccn(S(=O)(=O)c4ccc(Cl)cc4)n3)ccc2O1`, the growth in the assay on T-47D breast was 54.1%; in the assay with BT-549 breast, 88.8%; with MDA-MB-435 melanoma, 85.8%; in the assay with SW-620 colon it was 87.7%; in the assay with MCF7 breast it was 71.3%; with HCT-116 colon, 61.1%. Besides, the results for the growth in the assay on HCC-2998 colon and in the assay with KM12 colon were 94.3% and 77%, respectively.
As to `COc1cc(OC)cc(N2CCN(C(=O)Nc3nc4cc(F)ccc4nc3OC)CC2)c1`, the growth is 70.4% in the assay with T-47D breast; 24.4% with BT-549 breast; -31.9% (active) in the assay with MDA-MB-435 melanoma; 22% in the assay on SW-620 colon; 23.4% with MCF7 breast; 0.21% (active) with HCT-116 colon. Moreover, the growth was 21.4% in the assay with HCC-2998 colon and 13.7% in the assay on KM12 colon.
For the compound `CCCCCCCCCCCCCCCCn1cc[n+](C)c1`, the growth in the assay on T-47D breast is -0.127% (active); in the assay on BT-549 breast, -65.2% (active); in the assay on MDA-MB-435 melanoma, -55.8% (active); with SW-620 colon, -66.7% (active); in the assay with MCF7 breast, -79.9% (active); with HCT-116 colon it was -87.2% (active). Further, the growth was -94.4% (active) in the assay with HCC-2998 colon and -83.9% (active) in the assay on KM12 colon.
Turning to `CCN(CC)CC(O)CNc1ccnc2cc(Cl)c(Cl)cc12` (stereo not drawn), the growth was 93.1% in the assay on T-47D breast; 88.9% with BT-549 breast; 96.8% in the assay with MDA-MB-435 melanoma; 97.3% in the assay with SW-620 colon; 79.5% in the assay with MCF7 breast; 64.2% in the assay on HCT-116 colon. The growth is 102% in the assay with HCC-2998 colon and 94.2% with KM12 colon.
For `CC(C)(C)CC(C)(C)c1ccc(O)c(Cc2ccc(Cl)cc2Cl)c1`, the growth with T-47D breast was -72.9% (active); with BT-549 breast, -95.1% (active); with MDA-MB-435 melanoma, -81.1% (active); with SW-620 colon, -84.9% (active); in the assay on MCF7 breast, -88.9% (active); in the assay with HCT-116 colon, -91.8% (active). The figures for the growth in the assay with HCC-2998 colon and in the assay with KM12 colon were -89.1% (active) and -88.5% (active), respectively.
`Nc1ccc(Sc2ccc3c4c2cccc4c(=O)n2c4ccccc4nc32)cc1`: the growth with T-47D breast is 39.6%; with BT-549 breast it was 59.1%; with MDA-MB-435 melanoma it was 80.2%; in the assay with SW-620 colon it was 46.3%; with MCF7 breast it was 23.6%; with HCT-116 colon, 46.8%. Besides, the growth in the assay on HCC-2998 colon was 80.7%; with KM12 colon, 73.6%.
For the compound `CC1=CC2OC34COC3CC(OC(=O)C(F)(F)F)C4(C)C2(C)CC1` (stereo not drawn), the growth in the assay with T-47D breast is 94.2%; with BT-549 breast, 95.9%; with MDA-MB-435 melanoma, 101%; with SW-620 colon it was 103%; in the assay with MCF7 breast it was 93.7%; in the assay on HCT-116 colon, 96.6%. Moreover, the growth was 98.3% in the assay with HCC-2998 colon and 105% in the assay with KM12 colon.
As to `COc1cc(Cn2c(-c3ccccc3)cc3c2-c2oncc2CC3)cc(OC)c1`, the growth with T-47D breast was 45.8%; in the assay with BT-549 breast, 8.36% (active); in the assay with MDA-MB-435 melanoma it was -39.5% (active); in the assay with SW-620 colon, 23.8%; with MCF7 breast, 14.1%; in the assay on HCT-116 colon, 6.79% (active). For the same compound, the figures for the growth with HCC-2998 colon and with KM12 colon were 17.4% and 10.2%, respectively.
In the case of `COc1ccc(N2CCN(c3nc(-c4ccccc4)c(C#N)c(=O)[nH]3)CC2)cc1`, the growth in the assay on T-47D breast was 85.7%; in the assay with BT-549 breast, 93.6%; with MDA-MB-435 melanoma, 111%; with SW-620 colon, 113%; in the assay with MCF7 breast it was 93.9%; with HCT-116 colon, 89.9%. Besides, the growth is 99.8% with HCC-2998 colon and 96.8% in the assay with KM12 colon.
Turning to `Cc1ccc(C)c(S(=O)(=O)NC2c3ccccc3Oc3ccccc32)c1`, the growth was 72.1% in the assay on T-47D breast; 102% in the assay on BT-549 breast; 107% in the assay on MDA-MB-435 melanoma; 88.8% in the assay on SW-620 colon; 90.8% in the assay on MCF7 breast; 91.8% in the assay with HCT-116 colon. Also, the growth is 104% in the assay on HCC-2998 colon and 102% in the assay on KM12 colon.
As to `CCOC(=O)Cn1nnc(-c2ccc(OCc3ccccc3F)cc2)n1`, the growth with T-47D breast is 72.6%; with BT-549 breast, 96.9%; in the assay on MDA-MB-435 melanoma, -2.38% (active); with SW-620 colon it was 83.3%; with MCF7 breast, 75.8%; with HCT-116 colon, 80.1%. Also, the values for the growth in the assay with HCC-2998 colon and in the assay on KM12 colon were 100% and 75.6%, respectively.
Regarding `CCOC(=S)Sc1ccc([N+](=O)[O-])cc1[N+](=O)[O-]`, the growth with T-47D breast was 83.6%; in the assay on BT-549 breast it was 24.1%; in the assay with MDA-MB-435 melanoma, 61.7%; with SW-620 colon, 35.4%; with MCF7 breast, 65.5%; in the assay on HCT-116 colon, 31%. The results for the growth with HCC-2998 colon and with KM12 colon were 101% and 22.5%, respectively.
Consider `Cc1ccc(C2C=C(c3ccc(Cl)cc3)N=C3SC=CN32)c(Br)c1` (stereo not drawn), for which the growth is 56.8% in the assay on T-47D breast; 61.1% in the assay on BT-549 breast; 47.1% with MDA-MB-435 melanoma; 53.9% with SW-620 colon; 21.5% with MCF7 breast; 5.04% (active) in the assay on HCT-116 colon. In addition, the growth was 91.4% in the assay on HCC-2998 colon and 78.5% in the assay on KM12 colon.
Take `C/C(=N\NC(N)=S)C(C)(C)O`: the growth in the assay with T-47D breast was 57.1%; in the assay on BT-549 breast, 104%; in the assay with MDA-MB-435 melanoma, 96.9%; with SW-620 colon it was 77.4%; with MCF7 breast it was 27.1%; with HCT-116 colon it was 6.43% (active). The growth was 102% in the assay on HCC-2998 colon and 99.7% with KM12 colon.
